test: yeast transport mutant growth inhibition pilot in 384-well plates, post-Golgi transport modulator project (AID 636); details: absorbance 615 nm, about 18 h, hits give high values

inhibition, inactive:
CN/C(=C/[N+](=O)[O-])NCCSCc1ccc(CN(C)C)o1 -2.47%
CC1Oc2ccccc2N(CC(=O)NCc2cccs2)C1=O (stereo not given) -6.71%
COCCn1c(C)cc(C(=O)COC(=O)c2ccc(N3CCCC3=O)cc2)c1C -4.8%
Cc1ccc(S(=O)(=O)N2CCN(C(=O)N3CCOCC3)C2c2ccc(N(C)C)cc2)cc1 (stereo not given) -6.03%
C/C(=C\c1ccco1)C1C(C#N)=C(N)OC2=C1C(=O)CC(C)(C)C2 (stereo not given) -7.43%
CC(=O)SCC(=O)N=c1sc2cc(F)ccc2n1C -5.26%
COCCNC(=O)C(c1ccc(C)o1)N(Cc1cccs1)C(=O)c1snc(C(N)=O)c1N (stereo not given) 4%
c1ccc(-c2oc3ncnc(NCCN4CCOCC4)c3c2-c2ccccc2)cc1 -0.52%
CCOC(=O)C1=C(C)Nc2nc(SCC(=O)OC)nn2C1c1cc(F)cc(F)c1 (stereo not given) -8.24%
Cc1ccc(-c2nnc3c4ccccc4c(C)nn23)cc1S(=O)(=O)N1CCN(C)CC1 -5.2%
CCCCCC#CCC#CCC#CCC#CCCCC(=O)O 0.78%
CCn1c(SCC(=O)N2CCN(c3ccc(Cl)cc3)CC2)nc2ccccc2c1=O 5.89%
O=C(OC1CCc2ccccc2C1=O)c1ccccc1O (stereo not given) -1.33%
c1cc2c(cc1Cn1cnnn1)OCO2 -1.95%
Cc1cc(C)c(NC(=O)CSc2nnc(-c3ccncc3)n2Cc2ccco2)c(C)c1 -2.7%
CC1CCCCN1C(=O)Cn1nnc(-c2cccnc2)n1 (stereo not given) -7.81%
CCc1ccccc1NC(=O)c1ccoc1C 1.78%
COc1ccccc1NC(=O)NC(N)=O -5.89%
Cc1nc(-c2ccccc2)sc1C(N)=O -3.29%
CCO/C([O-])=N/c1c[n+](N2CCOCC2)no1 1.3%
N#Cc1cnc(SCCc2ccccc2)nc1N -5.14%
CCCC1Cc2c(sc3ncnc(N)c23)CO1 (stereo not given) -0.14%
Cn1c(=O)c2c(nc(Br)n2CCSc2nnnn2-c2ccccc2)n(C)c1=O -4.59%
CCn1cc(C(=O)NCc2ccco2)c(=O)c2cc(F)c(N3CCN(C(=O)c4ccco4)CC3)cc21 -7.4%
COc1ccc(C)cc1-n1nnnc1SC/C(O)=C(\C#N)c1nc2ccccc2[nH]1 -4.11%
Cc1cnc(NC(=O)CSc2nnc(-c3ccccc3)n2Cc2ccccc2)s1 0.55%
CCN(CC)CCCNc1oc(-c2cccc(Cl)c2)nc1C#N -4.55%
COc1cccc(NC(=O)C2CCCN2C(=O)Nc2cccc(F)c2)c1 (stereo not given) -3.7%
CN(C)CCC=C1c2ccccc2CCc2ccccc21 -3.12%
Cc1ccc(-c2nn[nH]n2)cc1 -4.79%
CCn1c(SCC(=O)Nc2ccc3c(c2)OCO3)nnc1-c1cnccn1 -5.62%
c1ccc(-c2cnc(CSc3ncnc4sccc34)o2)cc1 -5.68%
CCOC(=O)C1=C[C@]2(CC)CCCN3CCc4c(n1c1ccccc41)[C@@H]32 -0.26%
NCc1ccc(S(N)(=O)=O)cc1 -1.43%
COC(=O)c1cc(S(=O)(=O)N2CCOCC2)c(N2CCOCC2)cc1N1CCOCC1 -0.14%
CSc1oc(-c2ccccc2)nc1S(=O)(=O)c1ccc(F)cc1 -6.3%
Cc1c(NC(=O)CCc2ccc(S(=O)(=O)N3CCOCC3)cc2)c(=O)n(-c2ccccc2)n1C -3.77%
CC(C)N(C(=O)N1CCC(c2nc(-c3ccncc3)no2)CC1)C(C)C -4.86%
CCOC(=O)C1(CC)NC(c2cccc(F)c2)C2C(=O)N(CC)C(=O)C21 (stereo not given) -3.29%
CCCCN1C(=O)C2C(C(=O)Nc3cccc(OC)c3)C3C=CC2(O3)C1C(=O)NC1CCCCC1C (stereo not given) -2.86%

test: growth suppression of yeast trafficking mutant, preliminary HTS, modulators of trafficking downstream of Golgi apparatus project, 1536-format plate, OD 615 nm (AID 637; in the data active means inhibition above about 30%); details: yeast transport mutant growth, absorbance 615 nm, 18 h; hits give high values

inhibition, inactive:
CN/C(=C/[N+](=O)[O-])NCCSCc1ccc(CN(C)C)o1 4%
CC1Oc2ccccc2N(CC(=O)NCc2cccs2)C1=O (stereo not given) -0.91%
COCCn1c(C)cc(C(=O)COC(=O)c2ccc(N3CCCC3=O)cc2)c1C 2.18%
Cc1ccc(S(=O)(=O)N2CCN(C(=O)N3CCOCC3)C2c2ccc(N(C)C)cc2)cc1 (stereo not given) 9.64%
C/C(=C\c1ccco1)C1C(C#N)=C(N)OC2=C1C(=O)CC(C)(C)C2 (stereo not given) 1.09%
CC(=O)SCC(=O)N=c1sc2cc(F)ccc2n1C 7.78%
COCCNC(=O)C(c1ccc(C)o1)N(Cc1cccs1)C(=O)c1snc(C(N)=O)c1N (stereo not given) 12.7%
c1ccc(-c2oc3ncnc(NCCN4CCOCC4)c3c2-c2ccccc2)cc1 -4.1%
CCOC(=O)C1=C(C)Nc2nc(SCC(=O)OC)nn2C1c1cc(F)cc(F)c1 (stereo not given) 2.06%
Cc1ccc(-c2nnc3c4ccccc4c(C)nn23)cc1S(=O)(=O)N1CCN(C)CC1 1.15%
CCCCCC#CCC#CCC#CCC#CCCCC(=O)O 8.33%
CCn1c(SCC(=O)N2CCN(c3ccc(Cl)cc3)CC2)nc2ccccc2c1=O 25.5%
O=C(OC1CCc2ccccc2C1=O)c1ccccc1O (stereo not given) -1.27%
c1cc2c(cc1Cn1cnnn1)OCO2 4.26%
Cc1cc(C)c(NC(=O)CSc2nnc(-c3ccncc3)n2Cc2ccco2)c(C)c1 -4.73%
CC1CCCCN1C(=O)Cn1nnc(-c2cccnc2)n1 (stereo not given) -1.13%
CCc1ccccc1NC(=O)c1ccoc1C 4.19%
COc1ccccc1NC(=O)NC(N)=O 7.64%
Cc1nc(-c2ccccc2)sc1C(N)=O 12.6%
CCO/C([O-])=N/c1c[n+](N2CCOCC2)no1 2.33%
N#Cc1cnc(SCCc2ccccc2)nc1N 0%
CCCC1Cc2c(sc3ncnc(N)c23)CO1 (stereo not given) -0.73%
Cn1c(=O)c2c(nc(Br)n2CCSc2nnnn2-c2ccccc2)n(C)c1=O -7.27%
CCn1cc(C(=O)NCc2ccco2)c(=O)c2cc(F)c(N3CCN(C(=O)c4ccco4)CC3)cc21 -1.45%
COc1ccc(C)cc1-n1nnnc1SC/C(O)=C(\C#N)c1nc2ccccc2[nH]1 1.27%
Cc1cnc(NC(=O)CSc2nnc(-c3ccccc3)n2Cc2ccccc2)s1 13.3%
CCN(CC)CCCNc1oc(-c2cccc(Cl)c2)nc1C#N -0.67%
COc1cccc(NC(=O)C2CCCN2C(=O)Nc2cccc(F)c2)c1 (stereo not given) -3.06%
CN(C)CCC=C1c2ccccc2CCc2ccccc21 -1.67%
Cc1ccc(-c2nn[nH]n2)cc1 2.18%
CCn1c(SCC(=O)Nc2ccc3c(c2)OCO3)nnc1-c1cnccn1 -0.73%
c1ccc(-c2cnc(CSc3ncnc4sccc34)o2)cc1 -5.82%
CCOC(=O)C1=C[C@]2(CC)CCCN3CCc4c(n1c1ccccc41)[C@@H]32 -1.67%
NCc1ccc(S(N)(=O)=O)cc1 6.33%
COC(=O)c1cc(S(=O)(=O)N2CCOCC2)c(N2CCOCC2)cc1N1CCOCC1 -2.91%
CSc1oc(-c2ccccc2)nc1S(=O)(=O)c1ccc(F)cc1 -1.61%
Cc1c(NC(=O)CCc2ccc(S(=O)(=O)N3CCOCC3)cc2)c(=O)n(-c2ccccc2)n1C -8.2%
CC(C)N(C(=O)N1CCC(c2nc(-c3ccncc3)no2)CC1)C(C)C -5.64%
CCOC(=O)C1(CC)NC(c2cccc(F)c2)C2C(=O)N(CC)C(=O)C21 (stereo not given) 3.06%
CCCCN1C(=O)C2C(C(=O)Nc3cccc(OC)c3)C3C=CC2(O3)C1C(=O)NC1CCCCC1C (stereo not given) -3.11%

Source: PubChem BioAssay
